Inconclusive results are not listed. Calls of active or inactive are those of the source. Calls follow the shape of the dose curve; as a rule, active = well fitted inhibition curve with a large enough effect; inconclusive = small, poorly fitted or top-dose-only effect; inactive = flat fitted curve, though single readings scatter. Where a SMILES comes first, the peptide text is derived from it.
Assays:
Experiment in all cases: Cytotoxic Profiling of Annotated Libraries Using Quantitative High-Throughput Screening (AID 1296008); also: nearly all actives have a fitted effect of over 60% in size
Conditions in all cases: Five cell lines viability, CellTiter-Glo ATP luminescence, 48-72 h; max response: hits give low values
CRL-7250 = normal cell line; test system: CRL-7250
Procedure, shortened: (§1)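 Cells exposed to compounds for 48 or 72 hr at 37 degrees Celsius. Viability read as ATP-coupled luminescence with CellTiter-Glo after 10 min at room temperature.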

HEK293 = test system: HEK293
Procedure, shortened: as §1

HaCat = test system: HaCat
Procedure, shortened: as §1

KB-3-1 = test system: KB-3-1
Procedure, shortened: as §1

NIH3T3 = test system: NIH3T3
Procedure, shortened: as §1

Measured: max response
% is scaled to controls: 0 for no effect and ±100 for the full control effect.

C[C@@H]1O[C@@H](O[C@H]2[C@H](OC(=O)[C@]34CCC(C)(C)C[C@H]3C3=CCC5[C@@]6(C)CC[C@H](O[C@@H]7O[C@H](CO[C@@H]8OC[C@H](O)[C@H](O)[C@H]8O[C@@H]8OC[C@@H](O)[C@H](O)[C@H]8O)[C@@H](O)[C@H](O)[C@H]7O)C(C)(C)C6CC[C@@]5(C)[C@]3(C)C[C@H]4O)O[C@H](CO)[C@@H](O)[C@@H]2O)[C@H](O[C@@H]2O[C@H](CO)[C@@H](O)[C@H](O)[C@H]2O)[C@H](O)[C@H]1O[C@@H]1OC[C@@H](O)[C@H](O[C@@H]2OC[C@@H](O)[C@H](O)[C@H]2O)[C@H]1O (stereo not given in full)
inactive: CRL-7250 0.998% | HEK293 5% | HaCat | KB-3-1 -0.626% | NIH3T3 -3.82%

C[C@@H]1O[C@@H](O[C@H]2[C@@H]3C=CO[C@@H](O[C@@H]4O[C@H](CO)[C@@H](O)[C@H](O)[C@H]4O)[C@@H]3[C@@]3(CO)O[C@@H]23)[C@H](O)[C@H](OC(=O)/C=C/c2ccc(O)cc2)[C@H]1OC(=O)/C=C/c1ccc(O)cc1
inactive: CRL-7250 4.25% | HEK293 -0.28% | HaCat | KB-3-1 2.65% | NIH3T3 -10.1%

CC(=O)NC(Cc1ccccc1)C(=O)NC(C(=O)O)C(C)C (stereo not drawn) (Ac-Phe-Val-OH; configuration not given here)
inactive: CRL-7250 -0.555% | HEK293 | HaCat -2.09% | KB-3-1 4.23% | NIH3T3 4.03%

COc1ccc(S(=O)(=O)Nc2nc(-c3cccc([N+](=O)[O-])c3)cs2)cc1OC
inactive: CRL-7250 -1.12% | HEK293 2.2% | HaCat | KB-3-1 6.48% | NIH3T3

CC1(C)CC[C@]2(C(=O)O[C@@H]3O[C@H](CO)[C@@H](O)[C@H](O)[C@H]3O)CC[C@]3(C)C(=CCC4[C@@]5(C)CC[C@H](O[C@@H]6O[C@H](C(=O)O)[C@@H](O)[C@H](O)[C@H]6OC6OC(CO)C(O)C(O)C6O)C(C)(C)C5CC[C@]43C)[C@@H]2C1 (stereo not given in full)
inactive: CRL-7250 3.56% | HEK293 -12.1% | HaCat | KB-3-1 | NIH3T3

CCC(C)/C=C(C)/C=C/C1=CC2=C(Cl)C(=O)C(C)(OC(C)=O)C(=O)C2=CN1C(CC(=O)O)C(=O)O (stereo not given)
inactive: CRL-7250 4.26% | HEK293 4.62% | HaCat | KB-3-1 7.58% | NIH3T3 -16.9%

Nc1ncnc2c1C(=O)N(c1ccc(C3CCC(CC(=O)O)CC3)cc1)CCO2 (stereo not given)
inactive: CRL-7250 2.41% | HEK293 -15.1% | HaCat | KB-3-1 | NIH3T3

CN(C)C(=O)C(O)C(Cc1ccccc1)NC(=O)c1cc2cc(Cl)ccc2[nH]1 (stereo not given)
inactive: CRL-7250 | HEK293 | HaCat -1.1% | KB-3-1 5.45% | NIH3T3 -2.44%

CC1CCC2(NC1)OC1C(O)C3C4CCC5CC(O[C@@H]6O[C@H](CO)[C@@H](O)[C@H](O)[C@H]6O[C@@H]6O[C@@H](C)[C@H](O)[C@@H](O)[C@H]6O)CCC5(C)C4CCC3(C)C1C2C (stereo not given in full)
inactive: CRL-7250 -4.87% | HEK293 2.08% | HaCat | KB-3-1 -0.386% | NIH3T3

C[C@@H]1CCC2C(C)(C)[C@H](O)[C@H](O)C[C@]2(C)[C@@]12Cc1c(O)cc3c(c1O2)CN(CCCC(=O)O)C3=O (stereo not given in full)
inactive: CRL-7250 -7.06% | HEK293 -1.57% | HaCat | KB-3-1 3.58% | NIH3T3 4.1%

CC1(C)C=Cc2c(ccc3c2[N+]([O-])=C2C3(O)CC34NC(=O)C5(CCCN5C3=O)CC4C2(C)C)O1 (stereo not given)
inactive: CRL-7250 -1.3% | HEK293 -1.32% | HaCat -0.0821% | KB-3-1 | NIH3T3

CC1(C)C(=O)CCC2(C)C1C(O)C=C1COC(=O)C12O (stereo not given)
inactive: CRL-7250 -15.2% | HEK293 -3.58% | HaCat | KB-3-1 7.63% | NIH3T3 -3.93%

O=C(O)/C=C/c1ccc2occc2c1O[C@@H]1O[C@H](CO)[C@@H](O)[C@H](O)[C@H]1O
inactive: CRL-7250 -6.75% | HEK293 1.57% | HaCat | KB-3-1 | NIH3T3

COc1c(O)cc2c(c1O)C(=O)O[C@H](C)[C@H]2O
inactive: CRL-7250 | HEK293 -6.03% | HaCat | KB-3-1 4.43% | NIH3T3

COc1cc(/C=C/C(=O)O[C@@H]2O[C@H](CO)[C@@H](O)[C@H](O)[C@H]2O)ccc1O
inactive: CRL-7250 2.76% | HEK293 | HaCat 3.8% | KB-3-1 -1.87% | NIH3T3 0.679%

C[C@@H]1O[C@@H](O[C@H]2[C@H](OC(=O)[C@]34CCC(C)(C)C[C@H]3C3=CCC5[C@@]6(C)CC[C@H](O[C@@H]7O[C@H](CO[C@@H]8OC[C@H](O)[C@H](O)[C@H]8O)[C@@H](O)[C@H](O)[C@H]7O)C(C)(C)C6CC[C@@]5(C)[C@]3(C)C[C@H]4O)OC[C@@H](O)[C@@H]2O)[C@H](O)[C@H](O[C@@H]2OC[C@](O)(CO)[C@H]2O)[C@H]1O[C@@H]1OC[C@H](O)[C@H](O[C@@H]2OC[C@@H](O)[C@H](O)[C@H]2O)[C@H]1O (stereo not given in full)
inactive: CRL-7250 | HEK293 -12.4% | HaCat | KB-3-1 6% | NIH3T3 -2.23%

CC(=C\C(C)O)/C=C(\C)C(=O)CC1CC(CC(N)=O)CC(=O)O1 (stereo not given)
inactive: CRL-7250 | HEK293 1.11% | HaCat | KB-3-1 | NIH3T3

C=C1C[C@@]2(O)O[C@@]3(C[C@H]2C(C)C)[C@@H](C)CC[C@@H]13
inactive: CRL-7250 | HEK293 -11.6% | HaCat -13.2% | KB-3-1 9.57% | NIH3T3
